# Experimental data reported in PubChem BioAssay AID2314 (National Center for Advancing Translational Sciences (NCATS), 2010).
# “And” between values parts separate entries of the source, which are not always exact repeats. Identical values can stand only once. The campaign covered roughly 300,000 compounds. About 37,000 (12%) were called active. The list comes from a sample in which actives are over-represented; it also holds similar structures and randomly drawn compounds. Values without a mark were called inactive. No stated cut-off is given here; in the data, active means max response mostly above about 13% (no sharp cut-off); inactive means mostly below about 14%.
# Test: Cycloheximide Counterscreen for Small Molecule Inhibitors of Shiga Toxin; further: read at 38.3 µM for the half of the compounds with a filed dose; 0% is about no effect
# Details: cell reporter, cycloheximide protein synthesis inhibition counterscreen; active compounds read high
row,Compound,max response
1,C=CCSc1nnc(N2C(=O)C(O)=C(C(=O)c3ccco3)C2c2ccc(F)cc2)s1 (stereo not drawn),1.8%
2,Cc1nn2c3ccccc3nc2n(C)c1=O,-2.2%
3,O=C(CCc1ccccc1)Nc1cccc(-c2nnc(-c3ccco3)o2)c1,1.83%
4,C=CCn1c(CNC(=O)c2ccco2)nnc1SCC(=O)c1ccc(OC)cc1,0.446%
5,O=C1C2C3C=CC(C4CC34)C2C(=O)N1c1nccs1 (stereo not drawn),-4.99%
6,Cc1nc2ccccc2c(-c2ccccc2)c1C(=O)c1ccccc1,-4.4%
7,NC(=O)C1CCN(C(=O)COc2ccc3c4c(c(=O)oc3c2)CCC4)CC1,-1.44%
8,CCOC(=O)C1CCN(C(=O)Cn2nc(C)c3c(C)n(-c4ccccc4)nc3c2=O)CC1,-0.326%
9,CCCCn1c(N)c(N(CCOC)C(=O)c2oc3ccc(OC)cc3c2C)c(=O)[nH]c1=O,-2.73%
10,COc1ccc2c(c1)c(C(=O)N/N=C/c1cccs1)c(C)n2C,-3.51%
11,OCCNc1nc2ccccc2[nH]1,-3.17%
12,Cc1ccc(N(C(=O)C(F)(F)F)C(C(=O)NC2CCCCC2)c2ccncc2)cc1C (stereo not drawn),-3.75%
13,COc1ccc(/C(C)=N/NC(=O)c2ccc3nc[nH]c3c2)cc1,-2.63%
14,CC(=O)c1nc2ccccc2n1Cc1ccccc1,-1.93%
15,CCOC(=O)c1cnc(-n2nc(C)cc2C)nc1NNc1cc(C)nc(-c2ccccc2)n1,-1.88%
16,Cc1ccc(C(=O)NC2CC(C)(C)NC(C)(C)C2)c(C)c1,-4.92%
17,O=C(NCc1ccccc1Cl)C1CCN(S(=O)(=O)c2cccc3nonc23)CC1,7.56%
18,COc1ccc(OC)c(C(C)NC(=S)Nc2ccc(S(=O)(=O)Nc3ncccn3)cc2)c1 (stereo not drawn),-0.745%
19,Cc1ccc(CNC(=O)C2CCN(S(=O)(=O)c3ccc4nc5c(c(C(=O)O)c4c3)CC(C)CC5)CC2)cc1 (stereo not drawn),-2.65%
20,O=C(N/N=C/c1cccc([N+](=O)[O-])c1)c1ccncc1,11% (active)
21,CC(=O)N1CCc2c(sc(NC(=O)CCS(=O)(=O)c3ccccc3)c2C#N)C1,6.75%
22,Cn1c(=NC(=O)c2ccc3c(c2)OCCO3)sc2cc(S(C)(=O)=O)ccc21,3.13%
23,O=S(=O)(c1ccc(F)cc1)N1CCN=C1SCc1cccc(F)c1,7.74%
24,O=C(Cc1ccc(Cl)cc1)NC1CCS(=O)(=O)C1 (stereo not drawn),-0.92%

row,Compound,max response
1,CCN(CCCNC(=O)c1ccc2c(c1)NC(=O)CN2C)c1cccc(C)c1,-2.58%
2,Cc1cccc(C)c1-n1c(C)cc(/C=C2\C(=O)NN(c3ccccc3)C2=O)c1C,-1.17%
3,Cc1nc2ccccc2c(=O)n1Cc1ccc([N+](=O)[O-])cc1,-1.56%
4,CN(Cc1ccccc1)C(=O)COC(=O)c1ccccc1Nc1ccccc1,-1.45%
5,COc1cc(CNC2CCCC2)c(Br)cc1OCc1ccccc1,7.1%
6,CCc1ccc(N(CC(=O)NCc2cccnc2)S(=O)(=O)c2ccccc2)cc1,9.39%
7,CCc1ccc(S(=O)(=O)N/N=C\c2ccc([N+](=O)[O-])o2)cc1,5.73%
8,O=C(NCCOc1cccnc1)c1ccc(OC2CCN(Cc3ccccn3)CC2)cc1,10.4%
9,NC(=O)C1=C[C@@H](c2csc3ccccc23)C[C@@H](OCc2ccc(CO)cc2)O1,-2.5%
10,Cn1c(Cn2nnc3ccccc32)nnc1SCC(=O)c1ccccc1F,1.74%
11,Cc1nc2cc3c(cc2s1)OCO3,-2.58%
12,Cc1ccc(OCCCCN2CCCCC2)c(Br)c1,10.9%
13,COc1ccccc1NC(=O)c1ccc(C)s1,64% (active)
14,Cc1cccc(S(=O)(=O)N2CN(CC3CCCO3)c3nc4ccccc4nc32)c1 (stereo not drawn),12.8%
15,O=S(=O)(c1ccc(-c2ccno2)s1)N1CCCCC1,-3.51%
16,Cc1cc(/C=C2\SC(=O)N(C)C2=O)c(C)n1-c1cccc(C(=O)O)c1,10.2%
17,COC(c1ccccc1)c1nnc(CCC(=O)N2CCN(CCOc3ccccc3)CC2)o1 (stereo not drawn),-3.13%
18,c1ccc(-c2csc(N3CCc4ccccc4C3)n2)cc1,36.5% (active)
19,O=C(Nc1ccc2c(c1)CCC2)c1cccc(S(=O)(=O)N2CCN(c3ccc(F)cc3)CC2)c1,18.6% (active)
20,COc1ccc(/C=N/Nc2ccccc2C(=O)O)cc1,38.9% (active)
21,COc1ccc(CN2CCC(c3nc4ccc(Cl)cc4[nH]3)CC2)cc1,-5.26%
22,CCN1C(=NCC(C)C)N[C@@H](CCc2ccccc2)[C@H](C(=O)NCC(C)C)[C@H]1C,0.929% and -2.38%
23,O=C(Cn1cnc2ccccc21)N/N=C/c1ccco1,7.5%
24,CCOC(=O)c1[nH]c2c(c1-c1ccccc1)C(=O)CC(c1ccc(Cl)cc1)C2 (stereo not drawn),5.07%

row,Compound,max response
1,CC1(C)NC(=O)N(CCCCSc2ccc(Cl)cc2)C1=O,6.3%
2,CC1CC(NC(=O)/C(C#N)=C/c2ccc[nH]2)CC(C)(C)C1 (stereo not drawn),4.89%
3,CCc1ccc2ncc(C(=O)c3ccccc3)c(N3CCOCC3)c2c1,2.65%
4,CN(C)CCCN(C(=O)COc1ccccc1)c1nc2c(Cl)cccc2s1,-4.5%
5,COc1ccc(-c2cn(-c3ccc(OC)cc3)c(=S)[nH]2)cc1,37.9% (active)
6,COC(=O)c1ccccc1NC(=O)C1CCN(C(=O)N2CCOc3ccccc32)CC1,0.401%
7,COC(=O)c1sccc1N/N=C(\C)c1ccc(F)c(Cl)c1,7.97%
8,CCOC(=O)c1ccc2[nH]c3c(c2c1)CCCC3NC=O (stereo not drawn),13.2% (active)
9,COc1cc(/C=N/NC(=O)c2ccc(N3CCCC3=O)cc2)ccc1O,36% (active)
10,Cn1c2ccccc2c(=O)c2c(=O)n(Cc3ccco3)c(COc3ccccc3)nc21,-1.78%
11,COC(=O)CSc1nc(C2CC2)nc2ccccc12,-1.2%
12,COc1ccc(C2CC(c3cccs3)=NN2c2ccccc2)cc1 (stereo not drawn),41% (active)
13,Cc1c(NC(=O)CCCOc2ccccc2)cccc1[N+](=O)[O-],6.53%
14,COc1ccc(CNC(=O)COc2cccnc2[N+](=O)[O-])cc1,-2.66%
15,CCN(CC)c1ccc(C(=O)NNC(=O)CCc2nc3ccccc3c(=O)[nH]2)cc1,8.34%
16,C/C(N)=C(/C#N)C(=O)COC(=O)c1cc(-c2ccc(C)cc2)nc2ccccc12,32.1% (active)
17,CCOc1ccc(OCC)c(NC(=O)CSc2nnc(Cn3cnc4ccccc43)n2C)c1,-0.798%
18,O=C(COc1ccc2c(c1)CCC2)N1CCN(c2ccc(F)cc2)CC1,-1.09%
19,Cn1sc(=O)c2cc(S(=O)(=O)NC3CC3)ccc21,-2.97%
20,COC(=O)c1c(NC(=O)C(=O)N2CCCCC2)sc2c1CC(C)(C)OC2,-2.72%
21,CC(=O)c1ccc(NC(=O)Nc2ccc([N+](=O)[O-])cc2C)cc1,-0.717%
22,COc1ccc(Cl)cc1C(=O)Nc1ccc(N(C)C(C)=O)cc1,34.7% (active)
23,CCn1c(Cc2cccs2)nnc1SCC(=O)c1ccc(C)cc1,35.4% (active)
24,CCNc1nc(-c2cc3ccccc3o2)cs1,58% (active)

row,Compound,max response
1,CC(Oc1ccc(-c2ccccc2)c(F)c1)c1ccn(S(=O)(=O)c2cccc3ccccc23)n1 (stereo not drawn),-1.64%
2,Cc1cc(O)c(NC(=O)c2ccc(C)c([N+](=O)[O-])c2)cc1C,40.4% (active)
3,O=C(O)c1ccc(S(=O)(=O)N2CCOCC2)o1,-6.82%
4,Cc1sc2ncn(CC(=O)NCCCC(=O)N3CCN(c4ccccc4F)CC3)c(=O)c2c1C,-3.83%
5,O=C(Nc1ccc(F)c(Cl)c1)C1CCN(S(=O)(=O)c2cccnc2)CC1,-6.06%
6,Cc1ccccc1-c1nc(C#N)c(NCc2ccco2)o1,8.49%
7,CN(C)C(=O)c1nc2ccc(Cl)cn2c1CNCc1cccc(OC(F)(F)F)c1,0.689%
8,Clc1ccc(Cc2nnc(-c3cccs3)o2)cc1,32.7% (active)
9,CCn1c(SCC(=O)Nc2ccc3c(c2)OCCO3)nc2c(c1=O)SC(C)C2 (stereo not drawn),-2.67%
10,CCCCC(=O)Nc1c2c(nn1-c1ccc([N+](=O)[O-])cc1)CS(=O)(=O)C2,-4.82%
11,CN1/C(=C\C=C2\N=C(c3ccc(F)cc3)OC2=O)C(C)(C)c2ccccc21,-1.91%
12,CN(C)c1ccc(C(CNC(=O)c2ccc(F)cc2)c2c[nH]c3ccccc23)cc1 (stereo not drawn),-1.36%
13,Cn1cccc1/C=N/NC(=O)c1ccc(OC(F)(F)C(F)F)cc1,38.1% (active)
14,CC(=O)Nc1c2c(nn1-c1ccc(C)cc1C)CS(=O)C2 (stereo not drawn),-1.87%
15,COC(=O)C(NC(C)=O)(Nc1nc2c(s1)CCCC2)C(F)(F)F (stereo not drawn),-2.42%
16,CC(=O)NN1C(=O)c2ccccc2NC1c1ccccc1 (stereo not drawn),-3.65%
17,COc1cc(-c2n[nH]c(=S)n2Cc2ccccc2)cc(OC)c1OC,-3.31%
18,Nc1ccc(-c2sc(N)nc2-c2ccccc2)cc1,1.13%
19,Cc1cccc(N2CCN(S(=O)(=O)c3ccc4[nH]c(=O)c(=O)[nH]c4c3)CC2C)c1 (stereo not drawn),-2.14%
20,CC(=O)N1CCN(CC(=O)Nc2ccc(SC(F)F)cc2)CC1,-7.31%
21,Cc1ccc(C)c(N2CCN(C(=O)CCc3nc4ccccc4[nH]3)CC2)c1,-4.18%
